The text below walks through data of publication PMC11062922 (Nature Chemical Biology, 2023).

Molecules are shown by their SMILES. Read-outs that look alike come from different tables or passages of the source.

Set-up in all cases: species or system human, MV4-11 + K-562 + COLO205 + SK-N-BE2 + OVCAR-8
One test concerns HSP90B1. To be noted: read-out: apparent Kd, n = 1.
Another test relates to ILK. The note with it: read-out: apparent Kd; compound concentrations:100 nM and 1000 nM (sheet 'Samples'); n = 1.
The next test deals with GSK3A. To be noted: read-out: apparent Kd, n = 1.
The subject of a further test is PIK3CA. To be noted: read-out: apparent Kd; compound concentrations: 100 nM and 1000 nM (sheet 'Samples'), CATDS: 0.37756355389393098; n = 1.
In a further test the test system is PIK3CD. The note with it: read-out: apparent Kd; compound concentrations: 100 nM and 1000 nM (sheet 'Samples'), CATDS: 0.43898083182903402; n = 1.
The next test deals with PIM2. To be noted: read-out: apparent Kd; compound concentrations: 100 nM and 1000 nM (sheet 'Samples'), CATDS: 0.17072245355379401; n = 1.
For the next test, the system named is GSK3B. The note with it: read-out: apparent Kd, n = 1.
In the next test the test system is JAK2. To be noted: read-out: apparent Kd; compound concentrations: 100 nM and 1000 nM (sheet 'Samples'), CATDS: 1; n = 1.
The test system of another test is PRKCA. The note with it: read-out: apparent Kd; compound concentrations: 100 nM and 1000 nM (sheet 'Samples'), CATDS: 0.213712947404604; n = 1.
The subject of the next test is PRKCB. The note with it: read-out: apparent Kd; compound concentrations: 100 nM and 1000 nM (sheet 'Samples'), CATDS: 0.109320974178185; n = 1.
The next test deals with PRKCD. The note with it: read-out: apparent Kd, compound concentrations: 100 nM and 1000 nM (sheet 'Samples'), n = 1.
Another test has as its system PRKCQ. To be noted: read-out: apparent Kd; compound concentrations: 100 nM and 1000 nM (sheet 'Samples'), CATDS: 0.26439518938370499; n = 1.
The next test has as its system RPS6KA6. To be noted: read-out: apparent Kd; compound concentrations: 100 nM and 1000 nM (sheet 'Samples'), CATDS: 0.131410075991204; n = 1.
Another test relates to HSPE1. The note with it: read-out: apparent Kd, n = 1.
The test system of a further test is PGK1. To be noted: read-out: apparent Kd; compound concentrations: 100 nM and 1000 nM (sheet 'Samples'), CATDS: 0.76516694172770505; n = 1.
Another test has as its system PKM. The note with it: read-out: apparent Kd; compound concentrations: 100 nM and 1000 nM (sheet 'Samples'), CATDS: 0.19798813046119201; n = 1.
The subject of the next test is RAN. To be noted: read-out: apparent Kd; compound concentrations: 100 nM and 1000 nM (sheet 'Samples'), CATDS: 0.17121500690258801; n = 1.
Another test concerns IRAK3. The note with it: read-out: apparent Kd; compound concentrations:100 nM and 1000 nM (sheet 'Samples'); n = 1.
Another test concerns STK16. The note with it: read-out: apparent Kd; compound concentrations:100 nM and 1000 nM (sheet 'Samples'); n = 1.
For the next test, the system named is NQO2. To be noted: read-out: apparent Kd; compound concentrations:100 nM and 1000 nM (sheet 'Samples'); n = 1.
The next test concerns TGFBR1. The note with it: read-out: apparent Kd; compound concentrations: 100 nM and 1000 nM (sheet 'Samples'), CATDS: 0.31893275464491699; n = 1.
In a further test the test system is IARS. To be noted: read-out: apparent Kd; compound concentrations: 100 nM and 1000 nM (sheet 'Samples'), CATDS: 1; n = 1.
The subject of the next test is ICK. The note with it: read-out: apparent Kd; compound concentrations: 100 nM and 1000 nM (sheet 'Samples'), CATDS: 0.23938622627213799; n = 1.
Another test deals with STRADA. To be noted: read-out: apparent Kd; compound concentrations: 100 nM and 1000 nM (sheet 'Samples'), CATDS: 0.19302175262426299; n = 1.
Setting [1] is: compound concentrations:100 nM and 1000 nM (sheet 'Samples').

`COC(=O)Nc1nc2cc(Oc3ccc(NC(=O)Nc4cc(C(F)(F)F)ccc4Cl)cc3)ccc2[nH]1.Cl` [GW697465A]: the potency estimated from few doses with HSP90B1 (setting [1]) is 1220 nM; in the test with ILK it was 2220 nM.

Take `O=C(Nc1n[nH]c2nc(-c3ccco3)c(Br)cc12)C1CCN(Cc2ccccc2)C1.O=C(O)[C@H](O)[C@@H](O)C(=O)O` (centres unmarked) [SB-742034-AC]: the potency estimated from few doses with GSK3A (setting [1]) is 410 nM.

Take `COc1ccc(Nc2nccc(N3CCC(NC(=O)c4cc5ccccc5s4)C3)n2)cc1` (centres unmarked) [GSK1379738A]: the potency estimated from few doses with HSP90B1 (compound concentrations: 100 nM and 1000 nM (sheet 'Samples'), CATDS: 0.19171870490815801) was 1350 nM; with PIK3CA, 248 nM; with PIK3CD it was 190 nM; with PIM2 it was 2150 nM.

As for `O=C(Nc1n[nH]c2cc(-c3ccco3)ccc12)C1CC1` [SB-737447], the potency estimated from few doses was 498 nM in the test on GSK3A (setting [1]) and 645 nM in the test on GSK3B (setting [1]).

As to `COc1cccc(C2=C(c3cn(C)c4ccccc34)C(=O)NC2=O)c1` [RO0318649-000], the potency estimated from few doses in the test on GSK3A (setting [1]) was 802 nM; in the test with GSK3B (compound concentrations: 100 nM and 1000 nM (sheet 'Samples'), CATDS: 0.44424601969869798) it was 1340 nM.

With `COc1cccc(C2=C(Nc3ccc(Cl)c(C(=O)O)c3)C(=O)NC2=O)c1` [SB-390769], the potency estimated from few doses with GSK3A (setting [1]) is 323 nM; in the test with GSK3B (setting [1]), 644 nM.

As to `COC(=O)Nc1nc2ccc(S(=O)(=O)c3ccc(NC(=O)Nc4cc(C(F)(F)F)ccc4F)cc3)cc2[nH]1.Cl` [GW680908A], in the test on JAK2, the potency estimated from few doses was 356 nM.

For `O=C(Nc1n[nH]c2nc(-c3cccs3)c(Br)cc12)C1CC1` [SB-735297], the potency estimated from few doses with GSK3A (setting [1]) was 1290 nM.

Take `Cn1cc(C2=C(c3cn(CCCCCN)c4ccccc34)C(=O)NC2=O)c2ccccc21` [RO0317843-000]: the potency estimated from few doses was 500 nM in the test on GSK3A (compound concentrations: 100 nM and 1000 nM (sheet 'Samples'), CATDS: 0.120915323717963); 455 nM with GSK3B (compound concentrations: 100 nM and 1000 nM (sheet 'Samples'), CATDS: 0.12552661641342699); 159 nM in the test with PRKCA; 666 nM in the test on PRKCB; 398 nM in the test with PRKCD (CATDS: 0.13254198888423899); 114 nM in the test on PRKCQ. Moreover, the potency estimated from few doses in the test on RPS6KA6 is 407 nM.

On to `Cn1cc(C2=C(c3cn(C)c4ccccc34)C(=O)NC2=O)c2ccccc21` [RO0317208-000], for which the potency estimated from few doses in the test on HSPE1 (compound concentrations: 100 nM and 1000 nM (sheet 'Samples'), CATDS: 0.26304172030338102) was 475 nM; in the test with PGK1 it was 47 nM; in the test on PKM, 1120 nM; with RAN, 1970 nM.

Regarding `Cn1cc(C2=C(c3cccc(OC[C@H](O)CO)c3)C(=O)NC2=O)c2ccccc21` [RO3206173-000], the potency estimated from few doses is 6.06 nM in the test with GSK3A (compound concentrations: 100 nM and 1000 nM (sheet 'Samples'), CATDS: 0.54568324377959498); 8.49 nM with GSK3B (compound concentrations: 100 nM and 1000 nM (sheet 'Samples'), CATDS: 0.46137484559858299).

Take `COc1cc(C=NNc2ncnc3c2cnn3-c2ccccc2)ccc1O` [GW513184X]: the potency estimated from few doses with IRAK3 was 1310 nM; in the test on STK16 it was 1950 nM.

Regarding `Fc1ccc(-c2c(-c3ccccn3)nc3n2CCS3)cc1` [SKF-104365], the potency estimated from few doses is 149 nM in the test on HSPE1 (setting [1]), 1340 nM with NQO2 and 537 nM with TGFBR1.

As for `Cc1ccc(-c2nc(Nc3ccncc3)c3ccccc3n2)s1` [GSK189015A], in the test on IARS, the potency estimated from few doses was 1440 nM.

As for `O=C(Nc1n[nH]c2nc(-c3ccco3)ccc12)C1CC1` [SB-743899], the potency estimated from few doses with GSK3A (compound concentrations: 100 nM and 1000 nM (sheet 'Samples'), CATDS: 0.54830406508791196) was 1390 nM; in the test on PRKCD (CATDS: 0.45951776162212499), 1990 nM.

With `CCCn1cc(C2=C(c3cn(C)c4ccccc34)C(=O)NC2=O)c2ccccc21` [RO0318549-000], the potency estimated from few doses in the test on GSK3A (compound concentrations: 100 nM and 1000 nM (sheet 'Samples'), CATDS: 0.30461249661504503) is 823 nM; in the test with GSK3B (compound concentrations: 100 nM and 1000 nM (sheet 'Samples'), CATDS: 0.29770520720673899), 857 nM; in the test with ICK, 1320 nM; in the test on STRADA it was 2260 nM.

Turning to `Cl.Cn1cc(C2=C(c3ccc(N)cc3)C(=O)NC2=O)c2ccccc21` [RO0317373-001], in the test with GSK3A (compound concentrations: 100 nM and 1000 nM (sheet 'Samples'), CATDS: 1), the potency estimated from few doses was 866 nM.
